The values below come from PubChem BioAssay (Tox21).

A short description of assay [1]: qHTS assay to identify small molecule agonists of H2AX - cell viability counter screen (AID 1224847; calls by dose curve; further: nearly all actives have a fitted effect of over 30% in size; further: potency means the concentration at half of the fitted maximal effect). The gist of the method: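 Compounds tested at 15 concentrations were incubated 3 hr at 37C with wild-type CHO-K1 cells; cellular ATP-based luminescence (CellTiter-Glo) indicated viability.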
A short description of assay [2]: qHTS RealTime-Glo MT Cell Viability Assay in HepG2 cells - 24 hour (AID 1224867). Further: nearly all actives have a fitted effect of over 50% in size. The gist of the method:
(§1)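 Real-time, nonlytic viability: 600 HepG2 cells/well mixed with NanoLuc enzyme plus prosubstrate; 5 h settle, compound (DMSO) added by pintool; luminescence monitored over 40 h at 37 C.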

Assay [3] in a line: qHTS RealTime-Glo MT Cell Viability Assay in HEK293 cells - 32 hour (AID 1224868). Further: nearly all actives have a fitted effect of over 50% in size. Further: potency means the concentration at half of the fitted maximal effect. The gist of the method: (§2)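 Cells + reagent dispensed (600 cells/well, HEK293) → 5 h at 37 C/5% CO2 → 23 nL compound in DMSO pinned → 40 h at 37 C → luminescence read at 0, 8, 16, 24, 32, 40 h.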
Assay [4] can be described thus: A CellTox Green Cytotoxicity Assay to monitor cytotoxicity in HEK293 cells - 0 hour (AID 1224869). Further: nearly all actives have a fitted effect of over 50% in size. The gist of the method: (§3)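 Cytotoxicity was tracked continuously in HEK293 cells by a DNA-binding dye excluded from viable cells. Compounds were transferred in DMSO 5 h after seeding; fluorescence was recorded at intervals up to 40 h.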
Assay [5] in a line: qHTS RealTime-Glo MT Cell Viability Assay in HepG2 cells - 40 hour (AID 1224870). Further: nearly all actives have a fitted effect of over 50% in size. Further: potency means the concentration at half of the fitted maximal effect. The gist of the method: (§4)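 Real-time viability: cells seeded at 600 per well together with NanoLuc and cell-permeant prosubstrate, compounds added after 5 h incubation. Luminescence tracked at 0, 8, 16, 24, 32 and 40 h of exposure.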
A short description of assay [6]: A CellTox Green Cytotoxicity Assay to monitor cytotoxicity in HEK293 cells - 40 hour (AID 1224871). Further: nearly all actives have a fitted effect of over 45% in size. Further: potency means the concentration at half of the fitted maximal effect. The gist of the method:
as §3

Assay [7] is described as follows: qHTS RealTime-Glo MT Cell Viability Assay in HEK293 cells - 16 hour (AID 1224872). Further: nearly all actives have a fitted effect of over 50% in size. Further: potency means the concentration at half of the fitted maximal effect. The gist of the method: as §2
(In general: In qHTS, concentration-response curves come from the screen itself.)

Assay [8] can be described thus: qHTS RealTime-Glo MT Cell Viability Assay in HepG2 cells - 8 hour (AID 1224873). Further: nearly all actives have a fitted effect of over 55% in size. The gist of the method: as §4
Assay [9] in a line: A CellTox Green Cytotoxicity Assay to monitor cytotoxicity in HEK293 cells - 24 hour (AID 1224875). Further: series mostly up to about 77 µM; nearly all actives have a fitted effect of over 45% in size. The gist of the method:
as §3

Assay [10] is described as follows: A CellTox Green Cytotoxicity Assay to monitor cytotoxicity in HepG2 cells - 16 hour (AID 1224876). Further: nearly all actives have a fitted effect of over 45% in size. In a few lines: (§5)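 Real-time, homogeneous cytotoxicity readout: dead-cell DNA staining by CellTox Green in HepG2 monolayers, fluorescence measured at timed intervals up to 40 h of continuous compound exposure.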
Assay [11] can be described thus: qHTS RealTime-Glo MT Cell Viability Assay in HepG2 cells - 32 hour (AID 1224877). Further: nearly all actives have a fitted effect of over 55% in size. Further: potency means the concentration at half of the fitted maximal effect. The gist of the method: as §1
Assay [12] can be described thus: A CellTox Green Cytotoxicity Assay to monitor cytotoxicity in HepG2 cells - 24 hour (AID 1224878). Further: nearly all actives have a fitted effect of over 45% in size. Further: potency means the concentration at half of the fitted maximal effect. In a few lines:
as §5

Assay [13] is described as follows: A CellTox Green Cytotoxicity Assay to monitor cytotoxicity in HepG2 cells - 40 hour (AID 1224879). Further: nearly all actives have a fitted effect of over 40% in size. Further: potency means the concentration at half of the fitted maximal effect. In a few lines: as §5
Assay [14] in a line: qHTS RealTime-Glo MT Cell Viability Assay in HEK293 cells - 0 hour (AID 1224880). The gist of the method: (§6)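 Nonlytic bioluminescent viability monitoring. HEK293 at 600 cells/well with reagent; 5 h settle; compound transfer by pintool; plates held at 37 C and read at set time points.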
The nature of assay [15]: A CellTox Green Cytotoxicity Assay to monitor cytotoxicity in HEK293 cells - 32 hour (AID 1224881). Further: nearly all actives have a fitted effect of over 40% in size. Further: potency means the concentration at half of the fitted maximal effect. In a few lines: as §3
Assay [16] is described as follows: A CellTox Green Cytotoxicity Assay to monitor cytotoxicity in HepG2 cells - 0 hour (AID 1224882). Further: nearly all actives have a fitted effect of over 35% in size. The gist of the method:
as §5

Assay [17] in a line: A CellTox Green Cytotoxicity Assay to monitor cytotoxicity in HepG2 cells - 32 hour (AID 1224883). Further: nearly all actives have a fitted effect of over 50% in size. Further: potency means the concentration at half of the fitted maximal effect. In a few lines: as §5
Assay [18] is described as follows: qHTS RealTime-Glo MT Cell Viability Assay in HEK293 cells - 40 hour (AID 1224874). Further: nearly all actives have a fitted effect of over 50% in size. Further: potency means the concentration at half of the fitted maximal effect. As to conditions: RealTime-Glo luminescence; max response: stronger effect = lower value. In a few lines:
as §6

Each structure is given as a SMILES string. Values joined by “and” are separate entries in the source; they are usually repeats but may differ in a detail not shown here. Equal entries are not always repeated. Records with an inconclusive call do not appear. Where a structure was tested more than once in an assay, its records may differ in their call. Active and inactive are the calls of the source. Unless noted, the call rests on the fitted dose curve; in most records, active means well fitted curve in the direction sought with a large enough effect in the repeat runs; inconclusive means weak or mixed curves; inactive means no such curve, though single readings can be large; an effect the other way counts as inactive or inconclusive.
On the % scale 0 is the no-effect control and ±100 the full control effect.

`CCCCn1cc[n+](C)c1`: the Potency entry in assay [1], in [2], in [3], in assay [4], in assay [6] and in assay [7] was “inactive” each time. The Potency entry in [8], in assay [9], in [10], in [12], in [13] and in assay [15] was “inactive” throughout. Besides, the Potency result in assay [16] and in assay [17] was “inactive” throughout. Besides, the Potency result in assay [5] is “inactive and 35.2 µM (active)”; in assay [11] it was “inactive and 44.3 µM (active)”. The result in assay [14] was inactive.
On to `CCCCCCCCn1cc[n+](C)c1`, for which the Potency in assay [1] was 56.3 µM (active) and 80 µM (active) and 90.5 µM (active); in [3] it was 3.86 µM (active) and 3.12 µM (active) and 3.93 µM (active); in [6], 19.4 µM (active) and 49.5 µM (active); in [18], 3.46 µM (active) [middle of 4 runs]; in assay [15], 21.7 µM (active) and inactive. In addition, the Potency entry in assay [2], in assay [4], in [5], in assay [8], in [9] and in [10] was “inactive” each time. Also, the Potency result in assay [11], in [12], in [13], in [16] and in assay [17] was “inactive” in each case. In addition, the molecule was called inactive in assay [14].
Turning to `Cc1cc(Cl)ccc1OCC(=O)O`, the Potency result in [1], in [3], in assay [4], in assay [5], in assay [6] and in assay [7] was “inactive” in each case. The Potency entry in assay [8], in [9], in assay [10], in assay [11], in [12] and in assay [13] was “inactive” each time. Also, the Potency result in [15], in [16] and in [17] was “inactive” each time. The max response in assay [18] is 23.3% (inactive) and 12.2% (inactive) and 10.9% (inactive). In addition, the call in assay [14] was inactive.
Regarding `O=C(O)c1ccccc1O`, the Potency result in [1], in assay [3], in assay [4], in assay [5], in assay [6] and in assay [7] was “inactive” each time. The Potency entry in assay [8], in [9], in [10], in assay [11], in assay [12] and in assay [13] was “inactive” in each case. In addition, the Potency entry in assay [15], in assay [16] and in assay [17] was “inactive” each time. The max response in assay [18] is 2.39% (inactive) [middle of 5 runs]. Further, the molecule was called inactive in [14].
As for `CCCC[N+]1(C)CCCCC1`, the Potency entry in assay [1], in [3], in [4], in assay [6], in [7] and in assay [8] was “inactive” each time. In addition, the Potency entry in assay [9], in assay [10], in assay [12], in assay [13], in assay [15] and in [16] was “inactive” each time. Moreover, in assay [17], the Potency result was “inactive”. In addition, the Potency result in assay [5] was “inactive and 30.8 µM (active)”; in assay [11] it was “inactive and 48.8 µM (active)”. Besides, the max response in [18] is -0.0247% (inactive) [middle of 5 runs]. Further, the call in [14] was inactive.
As for `O=C(O)C(Cl)(Cl)Cl`, the Potency entry in assay [1], in assay [3], in [4], in [5], in assay [6] and in assay [7] was “inactive” throughout. Besides, the Potency result in [8], in assay [9], in assay [10], in assay [11], in [12] and in assay [13] was “inactive” in each case. Further, the Potency result in assay [15], in assay [16] and in [17] was “inactive” throughout. In addition, the max response in assay [18] was 1.76% (inactive) and 3.09% (inactive). Besides, the molecule was called inactive in assay [14].
`CCCCCCCCCCCC(=O)O`: the Potency result in [1], in assay [3], in [4], in assay [5], in [6] and in assay [7] was “inactive” throughout. Moreover, the Potency entry in assay [8], in assay [9], in [10], in [11], in assay [12] and in assay [13] was “inactive” in each case. The Potency entry in assay [15], in assay [16] and in assay [17] was “inactive” in each case. Besides, in assay [18], the max response was 0.697% (inactive) and -0.0798% (inactive) and 0.587% (inactive). Besides, the outcome in assay [14] was inactive.
As for `C=CCOC(Cn1ccnc1)c1ccc(Cl)cc1Cl` (stereo unspecified), the Potency is 113 µM (active) and inactive in assay [1]; 21.9 µM (active) and 38.9 µM (active) in assay [3]; 55.1 µM (active) and inactive in assay [6]; 43.8 µM (active) in [7]; 17.4 µM (active) and 38.9 µM (active) in assay [18]; 49.1 µM (active) in assay [12]. For the same molecule, the Potency in assay [13] is 49.1 µM (active); in assay [15], 55.1 µM (active) and inactive; in assay [17], 49.1 µM (active) and 54.9 µM (active). Moreover, the Potency entry in [4], in assay [5], in [8], in assay [10], in assay [11] and in [16] was “inactive” each time. For the same molecule, the result in [14] was inactive.
Take `Nc1ccc(-c2ccc(N)cc2)cc1`: the Potency result in assay [1], in assay [3], in assay [4], in assay [5], in assay [6] and in assay [7] was “inactive” in each case. Also, the Potency entry in [8], in [9], in assay [10], in [11], in assay [12] and in [15] was “inactive” throughout. Moreover, the Potency result in assay [16] and in assay [17] was “inactive” each time. Further, in assay [18], the max response is -0.165% (inactive) and -5.77% (inactive) and -8.89% (inactive). In assay [13], the Potency was 48.4 µM (active) and inactive. For the same molecule, the result in assay [14] was inactive.
With `O=C(O)C(Cl)Cl`, the Potency entry in assay [1], in assay [3], in assay [4], in assay [5], in assay [6] and in assay [7] was “inactive” throughout. For the same molecule, the Potency result in assay [8], in [9], in assay [10], in [11], in assay [12] and in assay [13] was “inactive” in each case. Also, the Potency result in assay [15], in [16] and in assay [17] was “inactive” in each case. Moreover, in [18], the max response is 5.65% (inactive) [middle of 4 runs]. Further, in assay [14], the outcome was inactive.
For `O=C(O)c1nc(Cl)ccc1Cl`, the Potency entry in assay [1], in assay [3], in assay [4], in assay [5], in [6] and in [7] was “inactive” in each case. The Potency result in assay [8], in assay [9], in [10], in assay [11], in assay [12] and in assay [13] was “inactive” throughout. Besides, the Potency entry in [15], in [16] and in [17] was “inactive” each time. In addition, in assay [18], the max response is 3.62% (inactive) and 10.3% (inactive) and 7.66% (inactive). The outcome in [14] was inactive.
